Records with an inconclusive call do not appear. Activity calls are given as the source filed them. Unless noted, the limit is not given here; nearly all actives have AC50 up to about 30 µM.
Tests used:
[1] = growth inhibition of DIPG glioma cells, dose response, cell-based, SU-DIPG-XIII, MIPE4.0, CellTiter-Glo, qHTS (AID 1347061; cut-off not given, nearly all actives have AC50 up to about 37 µM;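 also: cells exposed to compound for 48 hours before readout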); conditions: SU-DIPG-XIII viability, CellTiter-Glo ATP luminescence
[2] = growth inhibition of DIPG glioma cells, dose response, cell-based, JHH-DIPG-1, MIPE4.0, CellTiter-Glo, qHTS (AID 1347062; cut-off not given, nearly all actives have AC50 up to about 27 µM;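 as to AC50: cells exposed to compound for two days before readout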); conditions: JHH-DIPG-1 viability, CellTiter-Glo ATP luminescence
[3] = growth inhibition of DIPG glioma cells, dose response, cell-based, SU-DIPG-IV, MIPE4.0, CellTiter-Glo, qHTS (AID 1347063); conditions: SU-DIPG-IV viability, CellTiter-Glo ATP luminescence;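 also: compound exposure lasted 48 hours before the viability readout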
[4] = growth inhibition of DIPG glioma cells, dose response, cell-based, SU-DIPG-XIII, MIPE5.0, CellTiter-Glo, qHTS (AID 1347064; cut-off not given, nearly all actives have AC50 up to about 23 µM); conditions: SU-DIPG-XIII viability, CellTiter-Glo ATP luminescence
[5] = SU-DIPG-VI glioma cell viability, MIPE4.0 library, CellTiter-Glo luminescence, qHTS (AID 1347066); conditions: CellTiter-Glo ATP luminescence;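 also: cells exposed to compound for 48 hours before readout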
[6] = SU-DIPG-XXV glioma cell viability, MIPE5.0 library, qHTS (AID 1347068; cut-off not given, nearly all actives have IC50 up to about 30 µM)
[7] = JHH-DIPG-1 glioma cell viability, MIPE5.0 library, CellTiter-Glo luminescence, qHTS (AID 1347067; cut-off not given, nearly all actives have AC50 up to about 26 µM;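 also: cells exposed to compound for 48 hours before readout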); conditions: JHH-DIPG-1 glioma viability, CellTiter-Glo ATP luminescence
[8] = sensitizers of A549 cells to miR-34 induction, primary screen, imaging, A549 dox-inducible miR-34, nuclei and caspase counts (AID 1347080;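 active = compounds whose cell count with miR-34 switched on is under 0.7 times the count with it off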); conditions: A549 miR-34 inducible, Hoechst nuclei count, 48 h
[9] = survival rescue of mitochondrial mutant cells in low glucose, primary screen, MELAS cybrids, Rieske KO mouse fibroblasts, CellTiter-Glo (AID 1508586;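 active = mean z-score across replicates of 1.96 or higher in either the MELAS or the Rieske mutant cell line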;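 also: z relative to plate mean and SD of compound and empty wells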)
[10] = viability loss in pontine glioma line – cell-based, SU-DIPG-XXV, MIPE5.0, CellTiter-Glo, qHTS, dose response (AID 1347065; cut-off not given, nearly all actives have AC50 up to about 26 µM;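 also: cells exposed to compound for 48 hours before ATP readout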); conditions: CellTiter-Glo ATP luminescence

CC(C)(C)OC(=O)N[C@H]1CCCCC/C=C\[C@@H]2C[C@@]2(C(=O)NS(=O)(=O)C2CC2)NC(=O)[C@@H]2C[C@@H](OC(=O)N3Cc4cccc(F)c4C3)CN2C1=O
inactive: outcome [1] | outcome [2] | outcome [3] | outcome [4] | outcome [5] | outcome [6]

Cc1nc2c([nH]1)CCN(C(=O)c1ccc(NC(=O)c3ccccc3-c3ccccc3)cc1)c1ccccc1-2
0.668: z-score ([9]; Rieske KO mouse fibroblast survival, CellTiter-Glo 72 h)
8050: cell count ([8]; measured here: total cells with miR-34 induction, stronger effect = lower value)
8690: cell count ([8]; measured here: total cells without miR-34 induction)
inactive: outcome [1] | outcome [2] | outcome [3] | outcome [4] | outcome [5] | outcome [7] | outcome [6] | fold change ([8]; stronger effect = lower value, cell number ratio, induced over uninduced) 0.926 | z-score ([9]; MELAS cybrid survival, CellTiter-Glo 48 h, stronger effect = higher value) -0.466
0.734: fold change ([8]; measured here: relative caspase fold change +Dox/-Dox)

Nc1nc(=O)n([C@H]2CSC(CO)O2)cc1F (some centres undefined)
inactive: outcome [1] | outcome [2] | outcome [3] | outcome [5]

O=C(O)[C@H]1O[C@H](Oc2cc3oc(-c4ccccc4)cc(=O)c3c(O)c2O)[C@H](O)[C@@H](O)[C@@H]1O
inactive: outcome [1] | outcome [2] | outcome [3] | outcome [5]

CC[C@H]1OC(=O)[C@H](C)[C@@H](O[C@H]2C[C@@](C)(OC)[C@@H](O)[C@H](C)O2)[C@H](C)[C@@H](O[C@@H]2O[C@@H](C)C[C@H](N(C)C)[C@H]2O)[C@](C)(O)C[C@@H](C)C(=O)[C@H](C)[C@@H](O)[C@]1(C)O
inactive: outcome [1] | outcome [2] | outcome [3] | outcome [5]

CCCCCNC(=O)N1CCC(CN(Cc2ccc(Cl)cc2)Cc2ccc([N+](=O)[O-])s2)C1 (centres undefined)
inactive: outcome [1] | outcome [2]
active: AC50 [3] 23.5 µM | AC50 [10] 29.5 µM | AC50 [7] 23.5 µM

O=C(NNC(=O)c1ccc(CNS(=O)(=O)c2ccc(F)c(Cl)c2)cc1)c1ccccc1
inactive: outcome [1] | outcome [2] | outcome [3] | outcome [5]

C=C1/C(=C\C=C2/CCC[C@]3(C)[C@@H]([C@H](C)/C=C/[C@H](C)C(C)C)CC[C@@H]23)C[C@@H](O)C[C@@H]1O
active: AC50 [1] 8.33 µM | AC50 [2] 0.418 µM | AC50 [3] 5.9 µM | AC50 [10] 18.6 µM | AC50 [5] 23.5 µM | AC50 [7] 26.3 µM
inactive: outcome [6]

COc1ccc(CC2SC(=O)NC2=O)cc1C(=O)NCc1ccc(C(F)(F)F)cc1 (centres undefined)
inactive: outcome [1] | outcome [2] | outcome [3] | outcome [10] | outcome [5] | outcome [7] | outcome [6]

Cc1ccnc(NS(=O)(=O)c2ccc(NC(=O)Nc3ccc(S(=O)(=O)Nc4nccc(C)n4)cc3)cc2)n1
inactive: outcome [1] | outcome [10] | outcome [5] | outcome [7] | outcome [6]
active: AC50 [2] 2.64 µM | AC50 [3] 14.8 µM

CN(C)CCCNC(=O)c1ccc(-c2cc(O)c3ncccc3c2)cc1
inactive: outcome [1] | outcome [2] | outcome [3] | outcome [10] | outcome [7]

C1=C/COCc2cc(ccc2OCCN2CCCC2)Nc2nccc(n2)-c2cccc(c2)OCC/1
active: AC50 [1] 14.8 µM | AC50 [2] 4.18 µM | AC50 [3] 2.35 µM | AC50 [5] 5.26 µM

Cc1nnc(C(C)C)n1C1C[C@H]2CC[C@@H](C1)N2CC[C@H](NC(=O)C1CCC(F)(F)CC1)c1ccccc1 (some centres undefined)
inactive: outcome [1] | outcome [2] | outcome [3] | outcome [5]
